The list is not random: actives were taken first. Their share in the collection is about 4.7%.
D1 ag: agonists of human D1 dopamine receptor; P21728; 360,000 compounds, 1% hits; AID 504660; HEK293 T-REx D1 cells, calcium flux, agonist mode; activation, % at 2 µM; note: 0% is about no effect
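Agonism was scored from calcium flux recorded over 180 s (1 read/s) after pintool compound addition, following a 10-cycle baseline. Cells were inducible force-coupled HEK293 TREx D1, plated overnight at 30 C and loaded with no-wash calcium dye.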
D1 antag: human D1 dopamine receptor antagonism. P21728. HEK293 TREx D1 cells, calcium flux, dopamine EC80; hits give low values. activity change, negative = inhibition, % at 10 µM. 360,000 compounds, 3.2% hits. AID 504652; in the data active = activity change below about -30%; note: % is set by controls: 0 for no effect and ±100 for the full control effect
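After overnight tetracycline induction at 30 C, force-coupled D1 HEK293 cells took up a no-wash calcium dye at room temperature. Compounds were added and monitored 180 s, and the response to EC80 dopamine was then recorded.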
D1 potentiator: potentiators of human D1 dopamine receptor | AID 504651 | potentiation, % at 10 µM | HEK293 TREx D1 cells, calcium flux, dopamine EC20 potentiation | P21728 | 360,000 compounds, 0.036% hits; in the data active = potentiation above about 30%; note: 0% is about no effect
TRHR PAM: allosterically enhances the human TRH receptor. TRHR cells, fluo-8 calcium fluorescence, EC20 TRH enhancement. enhancement, % at 2 µM. 360,000 compounds, 0.66% hits. AID 493056; in the data active = enhancement above about 30%; note: 0% is about no effect
Target sequence (P34981 whole entry, looked up): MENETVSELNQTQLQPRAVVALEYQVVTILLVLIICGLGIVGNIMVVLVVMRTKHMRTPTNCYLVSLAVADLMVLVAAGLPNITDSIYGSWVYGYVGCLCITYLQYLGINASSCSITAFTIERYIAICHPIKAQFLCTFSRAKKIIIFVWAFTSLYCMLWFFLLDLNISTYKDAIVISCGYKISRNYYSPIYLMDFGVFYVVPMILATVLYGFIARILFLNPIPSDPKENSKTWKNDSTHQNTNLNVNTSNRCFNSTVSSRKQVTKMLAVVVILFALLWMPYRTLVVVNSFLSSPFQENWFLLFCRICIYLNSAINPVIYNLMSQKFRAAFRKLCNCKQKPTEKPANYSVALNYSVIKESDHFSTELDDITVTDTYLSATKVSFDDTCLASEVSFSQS
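Enhancer read-out: after compound pinning and an initial kinetic agonist-mode read, an EC20 of TRH (10 nM final) was injected and fluo-8 calcium signal (Ex 480/Em 530) followed at 1 s/cycle for 100 cycles in TRHR-expressing cells.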
TRHR ag: activates the human TRH receptor | P34981 | TRHR cells, calcium flux fluo-8, FDSS agonist mode | activation, % at 2 µM | 360,000 compounds, 0.18% hits; note: 0% is about no effect
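TRHR-expressing cells, plated overnight in medium with 10% serum, were loaded with fluo-8 calcium dye at room temperature. After a 10 s baseline, library compound was pin-added and calcium release was recorded kinetically (ex 480/em 530) as agonist response.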
An asterisk follows results filed as active; / = not tested or not shown. Cut-off read from the data, not from the text of the source, unless noted: active = activation above about 30%; inactive = the rest.

SMILES	D1 ag	D1 antag	D1 potentiator	TRHR PAM	TRHR ag
CCOC(=O)c1ccc(CC(=O)c2ccc(O)c(O)c2O)o1	7	-48*	1	-2	2
CN1CCN(C(=O)/C=C/c2ccc([N+](=O)[O-])o2)CC1	0	-32*	-3	-4	1
COc1ccc(C(=O)NC2CC2)cc1OC1CCN(Cc2cc(C)cc(C)c2)CC1	1	-51*	-19	23	0
O=C(COCc1cc(-c2ccc(F)cc2)on1)Nc1cc(Cl)ccc1O	17	-37*	1	-7	1
COc1ccc(-c2cc3ccccc3nc2N)cc1OC	12	-38*	-5	2	0
COc1ccc(C(=O)N[C@H](C(=O)NCc2ccco2)C(C)C)cc1	2	8	0	-4	0
O=C(c1ccccc1)c1c2c(cc3sc4ccccc4[n+]13)-c1cccc3cccc-2c13	242*	-25	-5	22	79*
CCCOc1ccc(Cc2c(O)nc(SC)[nH]c2=O)cc1	-3	-5	-3	2	0
CCCCNc1nc2c(S(=O)(=O)c3ccc(C)c(C)c3)nnn2c2ccsc12	1	-77*	-8	-21	1
CCN(CC)S(=O)(=O)c1cc(C(=O)OCC(=O)Nc2cccc(S(=O)(=O)N(C)C)c2)ccc1F	1	-40*	-4	-3	-1
CCNC(=S)NNC(=O)c1cc(-c2ccc(OCC)cc2)nc2ccccc12	8	-33*	-6	-4	-1
Cc1cc(S(=O)(=O)NC2CCCCC2)c(C)s1	5	-30*	-6	-1	-1
COc1ccc(-c2noc(N3CCC(C(=O)N4CCN(c5cccc(OC)c5)CC4)CC3)n2)cc1	6	4	-3	5	0
CCc1ccc(N=C2NC(=O)/C(=C/c3cc(OC)c(OC)c(OC)c3)S2)cc1	3	-26	-4	0	0
COc1ccccc1CNc1cc(C)nc2nc(-c3ccc(C)cc3)nn12	6	2	4	-1	0
COc1cc(OC)c(-c2nc3cnccc3n2C)cc1OC	1	-7	3	18	0
COc1ccc2cc(CN(CC3CCCO3)C(=O)Nc3ccccc3OC)c(=O)[nH]c2c1 (configuration not stated)	1	-21	-7	-2	-1
Cc1ccc2c(c1)c1c3n2CCN(C(=O)CN2CCN(C)CC2)C3CCC1 (configuration not stated)	6	-6	-5	-1	2
Cc1cccc(N(CC(=O)NCCSCc2ccccc2)S(=O)(=O)c2ccccc2)c1C	30*	0	0	-10	2
Cc1ccc(OCCCCn2c(CO)nc3ccccc32)cc1	14	-37*	-8	5	0
CCOc1ccc(CC(=O)NCCc2sc3nc(-c4ccc(OC)cc4)nn3c2C)cc1	0	/	-1	-3	0
CCc1ccc(NC(=O)CN2C(=O)C(c3ccc(F)cc3)=NC2(C)C)cc1	-3	-5	7	11	-1
Cc1ccc(CSc2oc(-c3ccco3)nc2S(=O)(=O)c2ccc(Br)cc2)cc1	15	-35*	0	-8	2
CCOc1ccccc1NC(=O)COC(=O)Cc1ccsc1	3	2	-3	-3	-1
Cc1cc2[nH]c(=S)[nH]c2cc1C	2	-16	2	-3	0
SMILES	D1 ag	D1 antag	D1 potentiator	TRHR PAM	TRHR ag
CC(=O)c1ccc(NC(=O)COc2ccccc2C(=O)Nc2ccc(C)cn2)cc1	-2	/	-4	2	-1
Cc1cc(NC(=O)CN2C(=O)CSc3ccc(S(=O)(=O)N(C)C)cc32)ccc1Br	4	29	-1	10	1
CCOC(=O)C1(C)C=C(Nc2ccc(OC)cc2)C(=O)N1c1ccccc1 (configuration not stated)	2	-42*	-3	2	-1
COc1ccc(Cn2c(-c3ccccc3)nc3c(c(=O)c4ccccc4n3C)c2=O)cc1	8	6	40*	1	1
O=C1CCN(CCc2ccccc2)CCN1CCSc1ccc(Br)cc1	9	-22	-7	-3	0
COc1cccc(Cn2cc(C(=O)c3ccc(Cl)cc3)c(=O)c3ccccc32)c1	9	-4	0	-7	0
Cc1ccc(N2CCN(S(=O)(=O)c3cc(Br)cc4c3N(C(=O)C3CC3)CC4)CC2C)cc1 (configuration not stated)	3	-12	1	3	0
CCOC(=O)c1sc2nc(CSc3ccccc3)nc(N3CCC(C(N)=O)CC3)c2c1C	19	12	-3	9	0
Cc1cc(NS(=O)(=O)c2ccccc2)c(C)c(Cl)c1O	44*	-23	-4	-6	5
Clc1ccccc1Cn1nnc(-c2ccccc2)n1	18	-35*	-12	2	-1
